Results: paper PMC7862700, “An all-to-all approach to the identification of sequence-specific readers for epigenetic DNA modifications on cytosine”

Key:
Assay in all cases: DAPPL (digital affinity profiling via proximity ligation, sequencing); 10 mM Tris-HCl pH 7.5, 50 mM NaCl, 1 mM DTT, 4% glycerol, room temperature, 30 min; GST-TFs on glutathione beads, 16-mer random dsDNA library, 0.1% formaldehyde crosslink after washing; high values mean tight binding
FEV = molecular target: T1, FEV (Homo sapiens, UniProt Q99581 1-238); conditions: protein: recombinant; tags: N-terminal GST; dsDNA, one strand shown
T1 sequence: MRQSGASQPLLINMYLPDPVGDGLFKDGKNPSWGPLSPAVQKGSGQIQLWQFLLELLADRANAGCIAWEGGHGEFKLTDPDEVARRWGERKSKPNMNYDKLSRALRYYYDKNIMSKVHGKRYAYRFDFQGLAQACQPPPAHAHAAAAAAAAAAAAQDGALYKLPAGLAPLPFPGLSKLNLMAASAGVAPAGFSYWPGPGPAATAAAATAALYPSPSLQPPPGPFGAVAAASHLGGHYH
Procedure, shortened: (§1)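 Yeast served to express human transcription factors as GST fusions, which were then captured on glutathione beads and labelled with DNA barcodes. Pooled with a tag-only sample, they were incubated with 200 nmole of a 16-mer random double-stranded DNA library for 30 min at room temperature in Tris/NaCl/DTT/glycerol buffer, washed, crosslinked with 0.1% formaldehyde, ligated by proximity, amplified by PCR and sequenced. Dividing each hexamer's read frequency for a factor by its frequency for the tag-only sample gives the binding signal.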

ETV5 = ETV5 (Homo sapiens, UniProt P41161 1-510); conditions: protein: recombinant; tags: N-terminal GST; dsDNA, one strand shown
ETV5, sequence (P41161 whole entry): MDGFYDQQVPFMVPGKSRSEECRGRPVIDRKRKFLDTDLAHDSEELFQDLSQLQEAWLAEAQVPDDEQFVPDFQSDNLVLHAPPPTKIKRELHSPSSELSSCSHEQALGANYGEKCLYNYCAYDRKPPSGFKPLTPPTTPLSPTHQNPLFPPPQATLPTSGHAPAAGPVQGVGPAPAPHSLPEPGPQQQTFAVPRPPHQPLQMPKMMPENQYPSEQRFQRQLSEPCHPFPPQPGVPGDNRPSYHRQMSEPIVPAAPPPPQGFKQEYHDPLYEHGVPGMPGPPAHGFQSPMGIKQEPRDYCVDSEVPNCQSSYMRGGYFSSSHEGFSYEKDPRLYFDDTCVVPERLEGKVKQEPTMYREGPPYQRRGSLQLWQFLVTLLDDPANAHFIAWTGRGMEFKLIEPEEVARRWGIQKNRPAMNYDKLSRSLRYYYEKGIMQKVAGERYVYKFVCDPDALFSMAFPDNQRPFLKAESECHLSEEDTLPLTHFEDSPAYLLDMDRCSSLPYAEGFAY
Procedure, shortened: as §1

HSF1 = HSF1 (Homo sapiens, UniProt Q00613 1-529); conditions: protein: recombinant; tags: N-terminal GST; chain copies: 3; dsDNA, one strand shown
HSF1, sequence (Q00613 whole entry): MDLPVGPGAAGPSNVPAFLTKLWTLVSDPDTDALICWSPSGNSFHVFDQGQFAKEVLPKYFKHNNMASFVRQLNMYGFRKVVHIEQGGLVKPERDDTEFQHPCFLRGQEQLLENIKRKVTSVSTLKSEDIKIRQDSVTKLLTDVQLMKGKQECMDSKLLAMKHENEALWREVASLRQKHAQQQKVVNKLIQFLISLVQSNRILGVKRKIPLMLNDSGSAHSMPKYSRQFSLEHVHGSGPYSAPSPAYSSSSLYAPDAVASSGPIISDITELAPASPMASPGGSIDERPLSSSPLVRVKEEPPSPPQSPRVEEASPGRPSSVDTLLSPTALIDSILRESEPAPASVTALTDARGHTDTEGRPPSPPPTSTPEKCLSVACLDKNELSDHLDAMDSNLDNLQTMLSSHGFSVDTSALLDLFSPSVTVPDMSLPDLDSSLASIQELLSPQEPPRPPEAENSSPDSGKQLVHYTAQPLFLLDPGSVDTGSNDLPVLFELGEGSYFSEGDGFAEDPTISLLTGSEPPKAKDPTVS
Procedure, shortened: as §1

SPIC = molecular target: T2, SPIC (Homo sapiens, UniProt Q8N5J4 1-248); conditions: protein: recombinant; tags: N-terminal GST; dsDNA, one strand shown
T2 sequence: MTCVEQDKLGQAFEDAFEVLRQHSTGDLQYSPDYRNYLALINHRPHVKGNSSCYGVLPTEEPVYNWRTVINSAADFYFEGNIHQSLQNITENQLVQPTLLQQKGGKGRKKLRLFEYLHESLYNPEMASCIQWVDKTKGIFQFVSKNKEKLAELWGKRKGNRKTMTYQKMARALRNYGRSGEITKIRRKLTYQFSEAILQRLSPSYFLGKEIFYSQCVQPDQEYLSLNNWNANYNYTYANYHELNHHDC
Procedure, shortened: as §1

ELF4 = ELF4 (Homo sapiens, UniProt Q99607 1-663); conditions: protein: recombinant; tags: N-terminal GST; dsDNA, one strand shown
ELF4, sequence (Q99607 whole entry): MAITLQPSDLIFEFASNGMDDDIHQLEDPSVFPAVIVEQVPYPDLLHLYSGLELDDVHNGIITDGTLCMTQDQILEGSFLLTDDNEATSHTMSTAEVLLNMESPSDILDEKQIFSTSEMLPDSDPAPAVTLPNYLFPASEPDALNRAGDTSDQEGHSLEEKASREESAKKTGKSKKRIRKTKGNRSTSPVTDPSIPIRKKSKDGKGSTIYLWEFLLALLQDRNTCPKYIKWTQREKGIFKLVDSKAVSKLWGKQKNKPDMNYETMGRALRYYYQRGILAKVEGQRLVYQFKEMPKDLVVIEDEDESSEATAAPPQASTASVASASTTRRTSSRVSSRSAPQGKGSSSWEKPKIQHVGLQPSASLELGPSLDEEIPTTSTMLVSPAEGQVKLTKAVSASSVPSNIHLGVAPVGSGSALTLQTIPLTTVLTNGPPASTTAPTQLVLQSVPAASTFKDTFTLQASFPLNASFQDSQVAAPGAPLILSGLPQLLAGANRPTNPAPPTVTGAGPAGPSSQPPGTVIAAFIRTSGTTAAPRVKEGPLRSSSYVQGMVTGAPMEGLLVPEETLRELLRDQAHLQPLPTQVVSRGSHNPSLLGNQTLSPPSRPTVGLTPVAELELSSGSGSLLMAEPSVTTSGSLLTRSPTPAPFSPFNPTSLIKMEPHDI
Procedure, shortened: as §1

ELK4 = molecular target: T3, ELK4 (Homo sapiens, UniProt P28324-2 1-405); conditions: protein: recombinant; tags: N-terminal GST; dsDNA, one strand shown
T3 sequence: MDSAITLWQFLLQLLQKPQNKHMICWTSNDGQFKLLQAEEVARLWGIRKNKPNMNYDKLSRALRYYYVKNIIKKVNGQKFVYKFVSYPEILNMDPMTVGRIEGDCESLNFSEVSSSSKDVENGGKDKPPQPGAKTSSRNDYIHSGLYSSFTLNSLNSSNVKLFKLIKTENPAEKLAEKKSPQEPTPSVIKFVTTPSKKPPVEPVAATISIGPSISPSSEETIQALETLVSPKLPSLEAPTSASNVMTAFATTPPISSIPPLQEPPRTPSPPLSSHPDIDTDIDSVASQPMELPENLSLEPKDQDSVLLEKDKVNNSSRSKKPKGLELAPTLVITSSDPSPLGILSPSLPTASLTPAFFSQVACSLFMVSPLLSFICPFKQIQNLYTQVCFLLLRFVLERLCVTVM
Procedure, shortened: as §1

ETV2 = molecular target: T4, ETV2 (Homo sapiens, UniProt O00321 1-342); conditions: protein: recombinant; tags: N-terminal GST; dsDNA, one strand shown
T4 sequence: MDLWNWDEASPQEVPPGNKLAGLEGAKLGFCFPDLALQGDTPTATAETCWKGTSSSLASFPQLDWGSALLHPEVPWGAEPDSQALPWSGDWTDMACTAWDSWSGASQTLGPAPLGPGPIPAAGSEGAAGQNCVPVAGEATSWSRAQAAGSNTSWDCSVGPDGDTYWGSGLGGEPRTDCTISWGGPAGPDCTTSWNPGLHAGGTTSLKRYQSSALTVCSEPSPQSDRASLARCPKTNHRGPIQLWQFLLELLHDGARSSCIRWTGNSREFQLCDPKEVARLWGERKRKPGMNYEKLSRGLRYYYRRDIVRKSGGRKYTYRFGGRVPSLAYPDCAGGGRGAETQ
Procedure, shortened: as §1

ELF3 = molecular target: T5, ELF3 (Homo sapiens, UniProt P78545 1-371); conditions: protein: recombinant; tags: N-terminal GST; dsDNA, one strand shown
T5 sequence: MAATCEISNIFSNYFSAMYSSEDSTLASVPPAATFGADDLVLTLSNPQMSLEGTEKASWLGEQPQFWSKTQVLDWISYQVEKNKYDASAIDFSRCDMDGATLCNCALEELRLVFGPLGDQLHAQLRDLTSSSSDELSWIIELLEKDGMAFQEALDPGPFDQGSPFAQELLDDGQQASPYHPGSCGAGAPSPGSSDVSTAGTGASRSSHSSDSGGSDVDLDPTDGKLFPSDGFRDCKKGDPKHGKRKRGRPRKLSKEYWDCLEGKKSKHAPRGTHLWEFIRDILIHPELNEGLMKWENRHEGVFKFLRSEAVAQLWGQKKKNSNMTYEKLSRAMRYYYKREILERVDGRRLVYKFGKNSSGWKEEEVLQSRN
Procedure, shortened: as §1

CRX = CRX (Homo sapiens, UniProt O43186 1-299); conditions: protein: recombinant; tags: N-terminal GST; dsDNA, one strand shown
CRX, sequence (O43186 whole entry): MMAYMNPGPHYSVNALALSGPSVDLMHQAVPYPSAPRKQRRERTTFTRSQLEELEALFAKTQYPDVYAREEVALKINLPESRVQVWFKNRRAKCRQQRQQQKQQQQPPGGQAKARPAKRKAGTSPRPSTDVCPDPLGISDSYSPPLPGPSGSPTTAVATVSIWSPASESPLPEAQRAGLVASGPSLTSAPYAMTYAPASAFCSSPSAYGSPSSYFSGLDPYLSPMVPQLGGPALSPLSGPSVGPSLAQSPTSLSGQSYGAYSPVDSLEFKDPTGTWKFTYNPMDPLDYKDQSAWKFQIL
Procedure, shortened: as §1

ETV1 = ETV1 (Homo sapiens, UniProt P50549 1-477); conditions: protein: recombinant; tags: N-terminal GST; dsDNA, one strand shown
ETV1, sequence (P50549 whole entry): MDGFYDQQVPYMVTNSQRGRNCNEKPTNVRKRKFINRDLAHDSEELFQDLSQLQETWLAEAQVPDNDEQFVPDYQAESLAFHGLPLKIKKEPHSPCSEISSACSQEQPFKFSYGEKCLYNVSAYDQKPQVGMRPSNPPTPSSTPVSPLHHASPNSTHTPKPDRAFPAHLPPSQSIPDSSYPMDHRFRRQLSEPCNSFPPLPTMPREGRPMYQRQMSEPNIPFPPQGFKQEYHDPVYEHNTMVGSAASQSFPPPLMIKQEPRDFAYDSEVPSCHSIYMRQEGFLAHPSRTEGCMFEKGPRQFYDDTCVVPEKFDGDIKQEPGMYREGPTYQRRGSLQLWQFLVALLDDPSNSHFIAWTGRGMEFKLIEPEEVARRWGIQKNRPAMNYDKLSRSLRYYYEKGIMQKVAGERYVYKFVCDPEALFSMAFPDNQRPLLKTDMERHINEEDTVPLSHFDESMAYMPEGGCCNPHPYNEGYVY
Procedure, shortened: as §1

ERF = molecular target: T6, ERF (Homo sapiens, UniProt P50548 1-548); conditions: protein: recombinant; tags: N-terminal GST; dsDNA, one strand shown
T6 sequence: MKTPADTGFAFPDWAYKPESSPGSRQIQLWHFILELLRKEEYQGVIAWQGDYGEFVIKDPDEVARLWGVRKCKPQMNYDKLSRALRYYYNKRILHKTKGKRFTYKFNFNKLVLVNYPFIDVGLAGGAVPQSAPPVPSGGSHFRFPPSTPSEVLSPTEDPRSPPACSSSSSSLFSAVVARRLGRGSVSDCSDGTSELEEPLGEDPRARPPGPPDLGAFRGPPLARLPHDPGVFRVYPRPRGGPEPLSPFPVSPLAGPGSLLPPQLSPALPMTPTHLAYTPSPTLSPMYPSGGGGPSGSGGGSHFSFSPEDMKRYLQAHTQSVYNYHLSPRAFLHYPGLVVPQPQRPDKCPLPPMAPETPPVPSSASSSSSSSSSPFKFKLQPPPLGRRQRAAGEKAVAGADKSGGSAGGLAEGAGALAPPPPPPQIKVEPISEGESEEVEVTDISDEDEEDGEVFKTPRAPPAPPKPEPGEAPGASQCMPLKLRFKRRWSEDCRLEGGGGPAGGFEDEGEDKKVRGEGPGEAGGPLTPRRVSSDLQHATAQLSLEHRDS
Procedure, shortened: as §1

ETV3L = molecular target: T7, ETV3L (Homo sapiens, UniProt Q6ZN32 1-361); conditions: protein: recombinant; tags: N-terminal GST; dsDNA, one strand shown
T7 sequence: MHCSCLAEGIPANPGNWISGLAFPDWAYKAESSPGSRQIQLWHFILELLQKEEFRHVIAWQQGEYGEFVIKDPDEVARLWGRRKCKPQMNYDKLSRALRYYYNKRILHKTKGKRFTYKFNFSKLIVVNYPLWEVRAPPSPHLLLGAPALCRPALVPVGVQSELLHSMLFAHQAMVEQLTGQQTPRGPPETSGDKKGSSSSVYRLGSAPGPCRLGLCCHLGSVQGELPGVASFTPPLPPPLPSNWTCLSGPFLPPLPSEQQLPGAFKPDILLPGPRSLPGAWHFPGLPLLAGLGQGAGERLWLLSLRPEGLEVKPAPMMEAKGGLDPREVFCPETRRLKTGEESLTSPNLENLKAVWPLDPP
Procedure, shortened: as §1

ETS2 = molecular target: T8, ETS2 (Homo sapiens, UniProt P15036 1-469); conditions: protein: recombinant; tags: N-terminal GST; dsDNA, one strand shown
T8 sequence: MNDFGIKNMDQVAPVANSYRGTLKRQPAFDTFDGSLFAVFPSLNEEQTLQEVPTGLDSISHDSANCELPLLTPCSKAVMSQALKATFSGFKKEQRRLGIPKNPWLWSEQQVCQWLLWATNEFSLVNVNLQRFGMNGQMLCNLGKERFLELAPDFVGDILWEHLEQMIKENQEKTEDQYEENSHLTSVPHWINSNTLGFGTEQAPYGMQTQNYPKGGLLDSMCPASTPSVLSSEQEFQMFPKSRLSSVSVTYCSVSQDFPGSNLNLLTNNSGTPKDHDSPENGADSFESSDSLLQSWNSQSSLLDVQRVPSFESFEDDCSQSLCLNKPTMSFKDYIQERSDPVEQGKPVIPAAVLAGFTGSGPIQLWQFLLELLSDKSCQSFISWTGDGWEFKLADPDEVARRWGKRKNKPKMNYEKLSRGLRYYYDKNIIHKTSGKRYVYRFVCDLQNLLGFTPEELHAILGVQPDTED
Procedure, shortened: as §1

SPDEF = molecular target: T9, SPDEF (Homo sapiens, UniProt O95238 1-335); conditions: protein: recombinant; tags: N-terminal GST; dsDNA, one strand shown
T9 sequence: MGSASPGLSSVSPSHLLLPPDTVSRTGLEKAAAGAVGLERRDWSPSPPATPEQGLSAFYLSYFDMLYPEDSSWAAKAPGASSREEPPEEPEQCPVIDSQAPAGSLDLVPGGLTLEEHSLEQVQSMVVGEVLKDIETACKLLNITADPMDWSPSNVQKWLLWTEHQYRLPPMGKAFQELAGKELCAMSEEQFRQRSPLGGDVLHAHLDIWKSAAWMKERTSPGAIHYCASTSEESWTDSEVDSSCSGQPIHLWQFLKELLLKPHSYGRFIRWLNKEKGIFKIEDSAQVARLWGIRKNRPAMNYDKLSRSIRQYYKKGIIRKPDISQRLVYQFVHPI
Procedure, shortened: as §1

ETV7 = molecular target: T10, ETV7 (Homo sapiens, UniProt Q9Y603 1-341); conditions: protein: recombinant; tags: N-terminal GST; dsDNA, one strand shown
T10 sequence: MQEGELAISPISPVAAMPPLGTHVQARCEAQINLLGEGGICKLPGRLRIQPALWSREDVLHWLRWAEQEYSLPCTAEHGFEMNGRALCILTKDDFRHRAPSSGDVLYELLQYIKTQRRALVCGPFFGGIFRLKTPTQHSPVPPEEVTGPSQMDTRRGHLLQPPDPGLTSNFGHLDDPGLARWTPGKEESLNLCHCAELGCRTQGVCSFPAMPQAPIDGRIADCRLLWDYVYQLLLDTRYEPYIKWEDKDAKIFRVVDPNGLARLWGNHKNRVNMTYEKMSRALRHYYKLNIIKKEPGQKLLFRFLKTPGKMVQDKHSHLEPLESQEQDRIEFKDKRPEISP
Procedure, shortened: as §1

ELF5 = molecular target: T11, ELF5 (Homo sapiens, UniProt Q9UKW6-2 1-255); conditions: protein: recombinant; tags: N-terminal GST; dsDNA, one strand shown
T11 sequence: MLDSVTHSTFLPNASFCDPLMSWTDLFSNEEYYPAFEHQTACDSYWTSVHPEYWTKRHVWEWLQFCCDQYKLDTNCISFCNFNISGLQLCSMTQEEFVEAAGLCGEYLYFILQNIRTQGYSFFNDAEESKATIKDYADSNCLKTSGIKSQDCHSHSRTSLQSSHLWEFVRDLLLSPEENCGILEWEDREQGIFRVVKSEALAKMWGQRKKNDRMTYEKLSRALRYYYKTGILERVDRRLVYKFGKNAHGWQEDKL
Procedure, shortened: as §1

ETV3 = molecular target: T12, ETV3 (Homo sapiens, UniProt P41162-2 1-143); conditions: protein: recombinant; tags: N-terminal GST; dsDNA, one strand shown
T12 sequence: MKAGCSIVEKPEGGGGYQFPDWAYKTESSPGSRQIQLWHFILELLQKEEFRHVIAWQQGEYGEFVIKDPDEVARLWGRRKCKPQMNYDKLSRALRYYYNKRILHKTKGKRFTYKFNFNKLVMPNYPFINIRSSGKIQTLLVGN
Procedure, shortened: as §1

ETV6 = ETV6 (Homo sapiens, UniProt P41212 1-452); conditions: protein: recombinant; tags: N-terminal GST; dsDNA, one strand shown
ETV6, sequence (P41212 whole entry): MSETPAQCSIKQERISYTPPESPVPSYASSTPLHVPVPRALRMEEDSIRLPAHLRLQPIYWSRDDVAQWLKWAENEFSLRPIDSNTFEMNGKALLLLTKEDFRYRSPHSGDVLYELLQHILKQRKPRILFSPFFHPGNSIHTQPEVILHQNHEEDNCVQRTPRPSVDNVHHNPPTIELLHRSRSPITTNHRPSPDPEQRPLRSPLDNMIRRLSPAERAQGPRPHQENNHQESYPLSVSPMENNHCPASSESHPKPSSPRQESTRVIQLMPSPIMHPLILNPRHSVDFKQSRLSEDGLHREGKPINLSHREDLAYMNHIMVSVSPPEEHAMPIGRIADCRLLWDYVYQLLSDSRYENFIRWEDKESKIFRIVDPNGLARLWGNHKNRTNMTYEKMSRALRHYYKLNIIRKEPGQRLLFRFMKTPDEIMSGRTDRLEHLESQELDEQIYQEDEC
Procedure, shortened: as §1

Q: What does the source list for TTCTGG?
A: binding signal (FEV): 1.19 fold enrichment (6-mer frequency, TF over GST control); binding signal (ETV5): 1.16 fold enrichment (6-mer frequency, TF over GST control); binding signal (HSF1): 4.45 fold enrichment (6-mer frequency, TF over GST control); binding signal (SPIC): 1.36 fold enrichment (6-mer frequency, TF over GST control); binding signal (ELF4): 1.29 fold enrichment (6-mer frequency, TF over GST control); binding signal (ELK4): 1.35 fold enrichment (6-mer frequency, TF over GST control); binding signal (ETV2): 1.42 fold enrichment (6-mer frequency, TF over GST control); binding signal (ELF3): 1.21 fold enrichment (6-mer frequency, TF over GST control); binding signal (CRX): 1.76 fold enrichment (6-mer frequency, TF over GST control); binding signal (ETV1): 1.21 fold enrichment (6-mer frequency, TF over GST control); binding signal (ERF): 1.35 fold enrichment (6-mer frequency, TF over GST control); binding signal (ETV3L): 1.23 fold enrichment (6-mer frequency, TF over GST control); binding signal (ETS2): 1.19 fold enrichment (6-mer frequency, TF over GST control); binding signal (SPDEF): 1.23 fold enrichment (6-mer frequency, TF over GST control); binding signal (ETV7): 1.21 fold enrichment (6-mer frequency, TF over GST control); binding signal (ELF5): 1.22 fold enrichment (6-mer frequency, TF over GST control); binding signal (ETV3): 1.2 fold enrichment (6-mer frequency, TF over GST control); binding signal (ETV6): 1.32 fold enrichment (6-mer frequency, TF over GST control)
